Data taken from the supplement of paper PMC10981050.
Values joined by “and” are separate entries in the source; they are usually repeats but may differ in a detail not shown here. Equal entries are not always repeated. Structures can show the parent of a compound that is named as a salt.

Legend:
Assay in all cases: cell viability relative to vehicle control; higher = less cytotoxic
Conditions in all cases: 10 µM
K562 = tested on: K562
Outline: (§1)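 CRISPR-edited SRSF2 P95 mutant and isogenic wild-type clones of four leukaemia lines were screened against Selleck bioactive, kinase and epigenetic probe libraries, with identity-inconsistent compounds removed. Compounds were acoustically dispensed into 384-well plates at a single 10 µM dose, with 2000 cells in 50 µL medium per well. After 48 h, supernatant was removed and CellTiter-Glo luminescence was read. Viability was expressed as percent of the on-plate DMSO vehicle control, analysed in Genedata Screener.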

MARIMO = tested on: MARIMO
Outline: as §1

MOLM14 = tested on: MOLM14
Outline: as §1

OCI-AML2 = tested on: OCI-AML2
Outline: as §1

Structure (SMILES)	cell viability (K562; SRSF2 genotype: SRSF2 P95H/wt)	cell viability (K562; SRSF2 genotype: SRSF2 wt/wt) [%]	cell viability (MARIMO; SRSF2 genotype: SRSF2 P95H/wt) [%]	cell viability (MARIMO; SRSF2 genotype: SRSF2 wt/wt) [%]	cell viability (MOLM14; SRSF2 genotype: SRSF2 P95H/wt) [%]	cell viability (MOLM14; SRSF2 genotype: SRSF2 wt/wt) [%]	cell viability (OCI-AML2; SRSF2 genotype: P95H/wt) [%]	cell viability (OCI-AML2; SRSF2 genotype: wt/wt) [%]
COc1ccccc1OCC(O)COC(N)=O (centres undefined) [Methocarbamol (Robaxin)]	99.3% and 104%	107	94.9	106	109	104	98.4	106
CN1CC2c3ccccc3Oc3ccc(Cl)cc3C2C1 (centres undefined) [Asenapine maleate]	88.3% and 92.2%	88.2	63	78.8	88	92.6	69.9	73.2
Cc1ccc(-n2nc(C(C)(C)C)cc2NC(=O)NCc2cc(F)ccc2Oc2ccc3c(cnn3CCO)c2)cc1 [Pexmetinib (ARRY-614)]	17.1% and 26.4%	23.6	68	69.4	32.8	25.9	50	54.4
CC(C)C12CCC(C)(CC1)O2 [1,4-Cineole]	104% and 101%	104	103	103	105	110	99.4	97.7
Nc1nc2[nH]cnc2c(=S)[nH]1 [Thioguanine]	25.9% and 28.5%	26.8	46.3	37.5	35.2	23	13.5	20.5
Cn1cc(-c2ccc(S(=O)(=O)n3ccc(/C=C/C(=O)Nc4ccccc4N)c3)cc2)cn1	15% and 29.1%	32	6.4	5.67	7.6	2.05	8.31	8.21
CC(=O)OCC(=O)[C@@]12N=C(C)O[C@@H]1C[C@H]1[C@@H]3CCC4=CC(=O)C=C[C@]4(C)[C@H]3[C@@H](O)C[C@@]12C [Deflazacort (Calcort)]	98.4% and 102%	103	95	109	103	97	91.4	114
CC(=O)OC/C=C(/C)CCC=C(C)C [Neryl acetate]	98.4% and 101%	100	96.8	102	112	99.6	100	103
Cc1ccc2nc(NC(=O)CSc3nc4c(c(=O)n3-c3ccccc3)SCC4)sc2c1	91.8% and 99.4%	89.8	94	98.9	98.9	93.3	94.2	104
CNC(=O)c1cccc(-c2ccc3c(N4CCOC[C@@H]4C)nc(N4CCOC[C@@H]4C)nc3n2)c1 [Vistusertib (AZD2014)]	44.8% and 43.3%	38.4	60.8	48.5	35.1	28.9	29.2	28.8
O=c1[nH]cnc2c1ncn2[C@@H]1O[C@H](CO)[C@@H](O)[C@H]1O [Inosine]	114% and 107%	121	102	118	99.7	111	98.3	114
COc1cc(CCC(C)=O)ccc1O [Vanillylacetone]	104% and 93.6%	91.8	100	108	101	101	97.8	108
CCn1c(=O)c(-c2ccc(Cl)cc2Cl)cc2cnc(Nc3ccc(N4CCNCC4)c(F)c3)nc21	1.46% and 1.57%	3.22	4.24	2.21	0.53	0.81	0.95	1.2
O=C(/C=C/c1ccc(O)cc1)OC[C@H]1O[C@@H](Oc2c(-c3ccc(O)cc3)oc3cc(O)cc(O)c3c2=O)[C@H](O)[C@@H](O)[C@@H]1O [Tiliroside]	99.3% and 99.1%	95.3	98.9	109	100	105	104	111
Cc1c(Cc2ccc3ccccc3n2)c2cc(F)ccc2n1CC(=O)O	102% and 99.7%	98.8	97.5	108	98.5	103	90.4	107
O=C(Nc1ccccc1)c1cc([N+](=O)[O-])ccc1Cl	91.7% and 96.2%	81.4	86.8	90.8	89.3	101	90.1	91.8
CCOC(=O)CCNc1cc(N2CCc3ccccc3CC2)nc(-c2ccccn2)n1	26.1% and 28.9%	27.6	25.8	27.4	30.4	24.4	28.8	25.8
C=C1[C@H](OC(=O)/C=C(\C)CC)C[C@@H](C(C)C)[C@@H]2[C@@H]([C@@H](C)OC(C)=O)C(=O)C[C@@H]12 [Tussilagone]	83% and 91.6%	89.5	57	53.2	64.5	71.3	56.6	77.6
Cc1cc(Nc2nc(N[C@@H](C)c3ccc(F)cc3)c(C#N)cc2F)n[nH]1	53.7% and 73%	75.5	30.6	33.4	1.75	3.5	6.13	15.8
O=C(CCc1ccc(O)cc1)c1c(O)cc(O)cc1O [Phloretin]	96.9% and 94.4%	98.1	93.5	90.2	91	95.7	87.5	87.9
Cc1cc2c(C(N)=O)cccc2n1-c1nc2c(c(NCc3ccccc3)n1)COCC2	0.8% and 0.75%	0.74	0.6	1.05	0.36	0.42	0.35	0.49
COc1cc(Br)c(Nc2nc(-c3c(C)nc4ncccn34)cs2)c(Br)c1	20.6% and 23.8%	24	14.7	19.2	16	10.7	2.76	8.07

Structure (SMILES)	cell viability (K562; SRSF2 genotype: SRSF2 P95H/wt)	cell viability (K562; SRSF2 genotype: SRSF2 wt/wt) [%]	cell viability (MARIMO; SRSF2 genotype: SRSF2 P95H/wt) [%]	cell viability (MARIMO; SRSF2 genotype: SRSF2 wt/wt) [%]	cell viability (MOLM14; SRSF2 genotype: SRSF2 P95H/wt) [%]	cell viability (MOLM14; SRSF2 genotype: SRSF2 wt/wt) [%]	cell viability (OCI-AML2; SRSF2 genotype: P95H/wt) [%]	cell viability (OCI-AML2; SRSF2 genotype: wt/wt) [%]
COC(=O)[C@H](c1ccccc1Cl)N1CCc2sccc2C1 [Clopidogrel (Plavix)]	98.2% and 98.5%	94.4	78.9	101	94.1	96.9	85.4	93.4
COC(=O)c1ccc(O)c(C(=O)OC)c1 [Dimetghyl 4-Hydroxyisophthalate]	100% and 93.1%	99.4	95.2	98.7	97.3	100	90	96.6
COc1cc2ncnc(Nc3ccc(Cl)cc3F)c2cc1OC	87.2% and 95.4%	82.8	91.9	103	86.7	96.1	92.9	92.1
Nc1ncnc2c1ncn2[C@@H]1O[C@H](CO)[C@@H](O)[C@H]1O [Adenosine (Adenocard)]	113% and 107%	108	104	98.5	104	114	102	106
COc1ccc(S(=O)(=O)N(CCO)c2ccccc2CN(C)C/C=C/c2ccc(Cl)cc2)cc1 [KN-93 Phosphate]	38.5% and 44%	51.6	33.5	27.9	45.5	41.8	35.6	33.4
C=C1C(=O)O[C@@H]2C[C@@]3(C)CCCC(=C)[C@@H]3C[C@H]12 [Isoalantolactone]	27.5% and 44.2%	40.2	23	25.4	12	16.1	1.8	6.98
CN(C)CCOc1ccc(/C(=C(/CCCl)c2ccccc2)c2ccccc2)cc1 [Toremifene Citrate (Fareston, Acapodene)]	64.7% and 56.1%	71.9	53.7	65.5	56	55.7	60	51.7
COc1ccnc(C[S+]([O-])c2nc3cc(OC(F)F)ccc3[nH]2)c1OC (centres undefined) [Pantoprazole (Protonix)]	103% and 104%	102	109	103	115	112	113	96.5
CC1CCN(CC[C@H]2CCCN2S(=O)(=O)c2cccc(O)c2)CC1	101%	95	97.8	106	96.5	103	92.9	98.7
OC(c1cc(-c2ccc(Cl)cc2)nc2ccccc12)C1CCCCN1 (centres undefined) [Vacquinol-1]	0.22% and 0.74%	0.11	0.1	0.17	0.03	0.14	0.05	0.39
Cc1cccc(Nc2nc(N[C@@H]3CCCC[C@@H]3N)ncc2C(N)=O)c1	50.9% and 56.3%	63.7	47.4	44.7	22	20.7	4.23	14.4
O=C(c1cccc(Cl)c1F)N1CCN(Cc2cccc(Nc3nccs3)n2)CC1	44.2% and 57.2%	56.6	87.8	91.5	54.9	71.4	35.6	44.1
NC(=O)c1nc(F)cnc1O [Favipiravir (T-705)]	98.6% and 95.8%	95.8	91.7	92.5	89.8	94.8	100	93.2
CC(C)[C@H](N)C(=O)OCC(CO)OCn1cnc2c(=O)nc(N)[nH]c21 (some centres undefined) [Valganciclovir Hydrochloride]	86.3% and 81.6%	83.1	90.7	84.8	87.2	88.3	77	89.2
CC(=O)O[C@@H]1C[C@@]23C[C@@]24CC[C@H](O[C@@H]2OC[C@@H](O)[C@H](O)[C@H]2O)C(C)(C)[C@@H]4CC=C3[C@]2(C)C[C@@H]3OC4(C[C@@H](C)[C@@H]3[C@@]12C)OC(O)C1(C)OC41 (some centres undefined) [Cimicifugoside]	110% and 103%	105	109	111	108	106	99	96
Cc1c(C(=O)Nc2ccc(N3C[C@@H](C)O[C@@H](C)C3)nc2)cccc1-c1ccc(OC(F)(F)F)cc1 [LDE225 (NVP-LDE225, Erismodegib)]	82.9% and 91.2%	91.9	86.2	102	87.7	95.9	77.6	85
COc1cc2c(cc1O)CC[n+]1cc3c(OC)c(OC)ccc3cc1-2 [Jatrorrhizine chloride]	84.4% and 88.5%	90.3	92.6	92.9	97.6	90.5	93.5	91.4
Cn1nnc(-c2ccc(-c3ccc(N4C[C@H](COP(=O)(O)O)OC4=O)cc3F)cn2)n1 [Tedizolid Phosphate]	81.5% and 82.6%	84.9	88.8	94.5	91.8	92.3	82.3	87.8
Cc1ccc(S(=O)(=O)Nc2cc(-c3ccc(C#N)s3)ccc2C)cc1	12.9% and 36.3%	33.5	7.34	8.88	1.58	1.53	2.78	5.12
CCOC(=O)C1=C(N)Oc2ccc(Cl)cc2C1C(C#N)C(=O)OCC (centres undefined)	85.4% and 84.9%	65.4	56.6	55.8	64.2	93.2	63.7	64.2
CC#CC(=O)Nc1ccc2ncnc(Nc3cccc(Br)c3)c2c1	7.91% and 17.6%	20.9	34.7	35.5	0.84	1.92	1.61	6.95
